# Hits are enriched below; roughly 3.9% of the tested compounds scored in any of these assays.
# Mtb FBA inh: Mtb FBA enzyme inhibitors, primary screen, biochemical, fluorescence, strain H37Rv; inhibition, % at 1 µM; Fructose-bisphosphate aldolase (Mycobacterium tuberculosis (strain ATCC 25618 / H37Rv)), …; purified M. tuberculosis FBA, fluorescence read-out; 360,000 compounds, 2.3% hits;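 note: 0% = vehicle and 100% = reference inhibitor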
# Target sequence (P9WQA3 whole entry, looked up): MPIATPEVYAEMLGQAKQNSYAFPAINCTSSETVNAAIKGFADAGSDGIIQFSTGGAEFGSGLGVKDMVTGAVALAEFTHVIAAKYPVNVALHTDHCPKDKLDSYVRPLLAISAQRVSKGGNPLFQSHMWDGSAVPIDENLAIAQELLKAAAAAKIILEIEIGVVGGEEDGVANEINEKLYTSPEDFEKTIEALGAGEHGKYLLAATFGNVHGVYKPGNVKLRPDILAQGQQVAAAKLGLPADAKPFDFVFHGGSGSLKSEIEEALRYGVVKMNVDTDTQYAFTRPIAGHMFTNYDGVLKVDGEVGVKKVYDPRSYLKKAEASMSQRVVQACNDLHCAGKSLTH
# GDH-TPI counter-1: GDH-TPI coupling enzyme inhibitors, primary screen, artefact control for M. tuberculosis FBA inhibitor project, biochemical, absorbance, full deck; GDH-TPI coupled enzyme counterscreen, NADH absorbance; inhibition, % at 4.8 µM; 360,000 compounds, 1.2% hits; in the data active = inhibition above about 30%;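 note: 0% = DMSO wells and 100% = wells lacking the enzyme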
# PrPC surface inh: inhibitors of human cell surface prion protein PrPC, primary screen, cell-based, TR-FRET; Major prion protein (Homo sapiens), P04156; TR-FRET read-out; inhibition, % at 13.8 µM; 370,000 compounds, 0.43% hits; in the data active = inhibition above about 24%; note: 0% = median of the test wells and 100% = reference compound wells
# 3CLpro inhibitor: SARS-CoV 3CLpro protease inhibitors, primary screen, biochemical, quenched FRET; inhibition, % at 6 µM; recombinant SARS-CoV 3CLpro, quenched FRET peptide cleavage; 290,000 compounds, 0.14% hits; in the data active = inhibition above about 12%
# BH1578 lux ind: inducers of Vibrio cholerae quorum light production without autoinducers, primary screen, BH1578 luxS cqsA deficient, single point; V. cholerae BH1578 lux reporter, luminescence, 6 h; activation, % at 18.7 µM; 350,000 compounds, 0.16% hits; AID 588436, 2011; in the data active = activation mostly above about 9.7%, no sharp cut-off
# Mtb FBA confirm: M. tuberculosis aldolase blockers, biochemical, fluorescence, strain H37Rv, confirmation. AID 651616, 2012. inhibition, % at 1 µM. 5,600 compounds, 78% hits. shares compounds with Mtb FBA inh. purified M. tuberculosis FBA, fluorescence read-out;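 note: 0% = vehicle wells and 100% = reference inhibitor wells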
# GDH-TPI counter-2: GDH-TPI coupling enzyme inhibitors, artefact control for M. tuberculosis FBA inhibitor project, biochemical, fluorescence, high throughput; shares compounds with Mtb FBA inh; GDH-TPI coupled enzyme counterscreen; inhibition, % at 1 µM; 5,600 compounds, 81% hits; AID 652141, 2013; in the data active = inhibition above about 10%
# Active calls of the source: *; i = inactive; nt = no result shown; + = active, no number. Cut-off read from the data, not from the text of the source, unless noted: active = inhibition above about 27%; inactive = the rest.
SMILES,Mtb FBA inh,GDH-TPI counter-1,PrPC surface inh,3CLpro inhibitor,BH1578 lux ind,Mtb FBA confirm,GDH-TPI counter-2
COc1cccc(CN(C)C(=O)[C@H]2O[C@@H](n3cnc4c(=O)[nH]c(N)nc43)[C@H](O)[C@@H]2O)c1,nt,nt,0.6,nt,nt,nt,nt
CCOC(=O)CNC(=O)Nc1nnc(-c2ccc(OCC)cc2)o1,63.1*,-0.9,0.2,-5.1,-0.1,1.1,-5.1
CCOc1cc(/C=N/NC(=O)CCCC(=O)NC2CCCCC2)ccc1O,55.7*,12.4,-4.0,0.9,1.0,23.7,13.9*
CC(=O)Nc1ccc2[nH]c(C)cc(=O)c2c1,10.3,7.3,3.6,1.0,i,nt,nt
CCCCCCOc1ccc(N2C(=O)CC(SC(=NCC)NCC)C2=O)cc1 (centres undefined),-1.8,-4.4,1.9,0.7,i,nt,nt
CC1CCCN(C(=O)c2cc3c(=O)n4ccccc4nc3s2)C1 (centres undefined),59.5*,19.9,3.0,-4.4,-0.5,49.8*,29.7*
Cc1ccc(C=Nc2ccccc2C(N)=O)cc1,65.0*,0.7,6.2,-7.8,-12.5,83.0*,74.3*
N#Cc1c(N)n(-c2cccc(O)c2)c2nc3ccccc3nc12,83.7*,20.2,-31.6,3.9,0.1,+,+
CCOC(=O)c1ccc(NC(=O)c2ncn3c2C(=O)NC[C@H]3C)cc1,0.2,8.1,-1.6,nt,i,nt,nt
O=S(=O)(Nc1cccc(-c2nnco2)c1)c1ccc(Cl)cc1,2.6,6.1,2.6,-1.3,-0.2,nt,nt
O=C(Cn1ccc2ccccc2c1=O)N1CCN(Cc2ccc3c(c2)OCO3)CC1,0.5,4.5,-1.4,-1.1,-0.7,nt,nt
Nc1cc(Cl)ccc1C(=O)OCC(=O)N1CCCC1,58.9*,5.4,-0.5,1.4,-0.3,93.4*,83.5*
CCOc1ccc(CN2CCNC(=O)C2CC(=O)NCCc2nc(C)c3c(n2)CCC3)cc1 (centres undefined),27.7*,5.0,-2.6,-3.5,-0.4,+,154.0*
O=C(NC1=NCCS1)c1cccc(S(=O)(=O)N2CCOCC2)c1,0.2,0.3,4.7,nt,i,nt,nt
COc1ccc2[nH]c(=O)c(CN(CCO)C(=O)c3cccs3)cc2c1,8.1,7.5,4.9,-5.0,-0.6,nt,nt
CCN1CCSc2ccc(C(=O)NCc3ccc(OC(C)C)cc3)cc21,41.7*,15.3,6.2,2.6,0.5,80.5*,55.7*
CCCC(=O)N1CCC1(C)C(=O)Nc1ccc2scnc2c1 (centres undefined),-1.7,0.9,nt,nt,i,nt,nt
CCn1ncc(-c2ccnc3cc(C(=O)O)nn23)c1C,68.0*,8.7,-6.8,1.9,0.7,137.4*,130.9*
CN(CCO)C(=O)c1c(NC(=O)c2ccccc2)sc2c1CCCC2,-0.8,15.5,-7.8,1.6,i,nt,nt
O=C(C[n+]1cccc(Br)c1)c1ccc(-c2ccccc2)cc1,-3.1,7.1,-2.5,-4.8,i,nt,nt
CCN(CC)C(=O)Cc1c(O)c2ccccc2[nH]c1=O,29.4*,19.5,-9.0,-3.4,-3.7,97.6*,70.2*
COc1ccc(CCn2c(=N)c(C(=O)NCc3ccco3)cc3c(=O)n4ccccc4nc32)cc1OC,5.2,15.6,-55.1,nt,i,nt,nt
O=c1ccc2cc(OC3O[C@H](CO)[C@@H](O)[C@H](O)[C@H]3O)c(O)cc2o1 (some centres undefined),nt,19.8,3.1,nt,i,nt,nt
O=S1(=O)c2ccc(N3CCC[C@@H]3CO)cc2O[C@H]2CCN1C2,nt,nt,-0.5,nt,nt,nt,nt
COc1c(Cl)cccc1-c1cn2ccc(C)cc2n1,38.2*,0.7,0.3,-2.0,-0.5,36.1*,39.0*
CCc1c(C)c(C#N)c2[nH]c3ccccc3n2c1=S,29.5*,11.2,-11.5,6.7,-0.7,64.5*,59.8*
COC1(OC)N=C(N)C2(C#N)C(c3ccccc3)NC(C)=CC12C#N (centres undefined),61.6*,-2.0,-7.0,3.3,1.4,+,+
CCOC(=O)CC1(CC(=O)OCC)NC(=O)c2c(C)sc(C(=O)OCC)c2N1,30.6*,14.2,0.5,1.6,-5.3,4.9,3.2

# Screens (PubChem)
